These results are taken from PubChem BioAssay AID743498 (The Scripps Research Institute Molecular Screening Center, 2014).

The structures appear in SMILES notation. Active and inactive are the calls of the source.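 How the source made its calls: active means IC50, the dose giving half inhibition, at or below 10 µM; inactive means IC50 above 10 µM.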

A short description of this assay: DNA CAG repeat dye-complex inhibitors – biochemical, fluorescence, 5'CAG/3'GTC DNA, powders, MedChem round 1, counter-screen for r(CAG) RNA repeat binder project, late-stage follow-up (AID 743498). Conditions: DNA d(CAG) repeat TO-PRO-1 dye displacement. (The purpose of a counterscreen is to sort out artefacts and off-target activity.)
In general, IC50 refers to the concentration that gives 50% inhibition. Turning to `CC(=O)NS(=O)(=O)c1ccc(NC(=O)/C=C/c2cn(-c3ccccc3)nc2-c2ccccc2)cc1`, the half-inhibitory concentration (IC50) was 3.6 µM (active).
Turning to `COc1ccc(-c2nn(-c3ccccc3)cc2/C=C/C(=O)Nc2cccc(NC(C)=O)c2)cc1OC`, the IC50 was > 29.9 µM (inactive).
For the molecule `CN1C(=O)/C(=C/c2cn(-c3ccccc3)nc2-c2ccccc2)c2ccccc21`, the IC50 is > 29.9 µM (inactive).
The value for `COC(=O)c1ccc(NC(=O)/C=C/c2cn(CCC#N)nc2-c2ccc(F)cc2)cc1` was > 29.9 µM (inactive).
The value for `CCN1CCN(C(=O)/C=C/c2cn(-c3ccccc3)nc2-c2ccccc2)CC1` was > 29.9 µM (inactive).
As to `CCN(c1ccccc1)S(=O)(=O)c1ccc(NC(=O)c2oc3ccc(F)cc3c2C)cc1`, the IC50 is > 29.9 µM (inactive).
Next, `CNC(=O)Cc1ccc(NC(=O)/C=C/c2cn(-c3ccccc3)nc2-c2ccc(F)cc2)cc1`: > 29.9 µM (inactive); `CS(=O)(=O)Nc1cc(NC(=O)/C=C/c2cn(-c3ccccc3)nc2-c2ccccc2)ccc1F`: 12.2 µM (inactive).
With `CN(C)CCCNC(=O)/C=C/c1cn(-c2ccccc2)nc1-c1ccccc1`, the IC50 is > 29.9 µM (inactive).
Next, `O=C(/C=C/c1cn(-c2ccccc2)nc1-c1ccccc1)Nc1cc(S(=O)(=O)N2CCCC2)ccc1Cl`: > 29.9 µM (inactive).
The value for `N#C/C(=C/c1cn(Cc2ccccc2)nc1-c1cccnc1)C(=O)Nc1ccc(C(=O)O)cc1` was > 29.9 µM (inactive); that for `COc1ccc(NC(=O)/C=C/c2cn(-c3ccccc3)nc2-c2ccc(OC)cc2)cc1` was > 29.9 µM (inactive).
Regarding `O=C(/C=C/c1cn(-c2ccccc2)nc1-c1ccc2ccccc2c1)Nc1ccc(C(=O)O)cc1`, the IC50 was 3.53 µM (active).
For the molecule `N#C/C(=C/c1cn(-c2ccccc2)nc1-c1cccnc1)C(=O)Nc1ccc(C(=O)O)cc1`, the IC50 was 28.6 µM (inactive).
Turning to `Cc1c(C(=O)Nc2ccc(S(=O)(=O)N(C)Cc3ccccc3)cc2)oc2ccc(F)cc12`, the IC50 is > 29.9 µM (inactive).
Next, `Cc1ccc(-c2nn(-c3ccccc3)cc2/C=C/C(=O)Nc2ccc(S(N)(=O)=O)cc2)cc1`: > 29.9 µM (inactive).
The value for `O=C(/C=C/c1cn(-c2ccccc2)nc1-c1ccccc1)NCCc1c[nH]c2ccccc12` was > 29.9 µM (inactive); that for `CN(C)C(=O)C1CCN(C(=O)/C=C/c2cn(-c3ccccc3)nc2-c2ccccc2)CC1` was > 29.9 µM (inactive); that for `Cc1ccc(-c2nn(-c3ccccc3)cc2/C=C/C(=O)Nc2cccc(S(N)(=O)=O)c2)cc1` was > 29.9 µM (inactive).
Next, `Cc1c(C(=O)Nc2ccc(S(=O)(=O)NCCCN3CCOCC3)cc2)oc2ccc(F)cc12`: > 29.9 µM (inactive); `O=C(/C=C/c1cn(-c2ccccc2)nc1-c1ccccc1)N1CCN(CC(=O)N2CCCC2)CC1`: > 29.9 µM (inactive).
For `COc1ccc(-c2nn(-c3ccccc3)cc2/C=C/C(=O)Nc2ccc(C(=O)O)cc2)cc1`, the IC50 was 3.83 µM (active).
With `O=C(/C=C\c1cn(-c2ccccc2)nc1-c1ccc(F)cc1)Nc1ccc(C(=O)O)cc1`, the half-maximal inhibitory concentration (IC50) was 4.76 µM (active).
For the molecule `CCN(CC)C(=O)/C=C/c1cn(-c2ccccc2)nc1-c1ccccc1`, the IC50 is > 29.9 µM (inactive).
Next, `NC(=O)c1cc(NC(=O)/C=C/c2cn(-c3ccccc3)nc2-c2ccc(F)cc2)c(F)cc1F`: > 29.9 µM (inactive); `CN1CCC(N(C)C(=O)/C=C/c2cn(-c3ccccc3)nc2-c2ccccc2)CC1`: > 29.9 µM (inactive); `O=C(/C=C/c1cn(-c2ccccc2)nc1-c1ccccc1)NCc1ccccc1`: > 29.9 µM (inactive).
For the molecule `NS(=O)(=O)c1ccc(NC(=O)/C=C/c2cn(-c3ccccc3)nc2-c2cccc(Cl)c2)cc1`, the IC50 was > 29.9 µM (inactive).
Next, `CCOC(=O)N1CCC(NC(=O)/C=C/c2cn(-c3ccccc3)nc2-c2ccccc2)CC1`: > 29.9 µM (inactive).
`O=C(/C=C/c1cn(-c2ccccc2)nc1-c1ccccc1)NCCO`: the IC50 is > 29.9 µM (inactive).
Turning to `Cc1c(C(=O)Nc2ccc(S(=O)(=O)Nc3ncccn3)cc2)oc2ccc(F)cc12`, the IC50 is > 29.9 µM (inactive).
